Rows were chosen to be rich in hits. Some 18% of all compounds tested hit in one or more screens of this group.
GCN5L2 inh: GCN5L2 (KAT2A) acetyltransferase inhibition; actives 0.21% (n = 390,000); Potency, µM (top dose mostly 58.9 µM), inactives show at the top dose activity change, negative = inhibition, usual class: inhibitors; GCN5L2 HAT assay, ThioGlo1 CoA-SH fluorescence
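GCN5L2 (20nM final) in 50mM HEPES, 0.1mM EDTA pH 7.5, 0.01% Tween-20 was preincubated 15 min at room temperature with compound, then given ThioGlo1 (50uM), H3(1-25) peptide (75uM) and acetyl-CoA (70uM); CoA-thiol fluorescence (Ex340/Em540) was read at 0 and 20 min.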
DT40 TDP1 no CPT: qHTS for Inhibitors of human tyrosyl-DNA phosphodiesterase 1 (TDP1): qHTS in cells in absence of CPT. DT40 Tdp1-/- hTDP1 cells, no CPT, ATP luminescence, 48 h. Potency, µM (highest dose often 46.2 µM), for inactives: top-dose activity change, negative = growth inhibition, hits mostly inhibitors. actives 15% (n = 420,000); further: nearly all actives have a fitted effect of over 55% in size
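Seeded 400 DT40-hTDP1 cells/well (vehicle DMSO, no 20 nM CPT); pinned compounds; ≥48 hr at 37 °C; CellTiter-Glo luminescence as viability measure.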
DT40 TDP1 CPT: DT40-hTDP1 cell growth loss with CPT | chicken DT40 Tdp1-/-;hTDP1 cells + 20 nM CPT, ATP luminescence, 48 h | Potency, µM (top dose mostly 46.2 µM), without a hit: at the top dose activity change, negative = growth inhibition, hits mostly inhibitors | actives 12% (n = 420,000) | AID 686979; further: nearly all actives have a fitted effect of over 55% in size
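Chicken DT40 Tdp1-/- cells complemented with human TDP1, 400 cells/well, exposed to compounds plus 20 nM camptothecin for at least 48 h at 37 C; viability read as ATP content by CellTiter-Glo luminescence.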
VDR inhibitor: blocks the human vitamin D receptor; actives 0.93% (n = 400,000); P11473; Potency, µM, without a hit: max response, negative = inhibition, usual class: inhibitors; VDR-SRC2-3 peptide fluorescence polarization, 2 h
Target sequence (P11473 whole entry, looked up): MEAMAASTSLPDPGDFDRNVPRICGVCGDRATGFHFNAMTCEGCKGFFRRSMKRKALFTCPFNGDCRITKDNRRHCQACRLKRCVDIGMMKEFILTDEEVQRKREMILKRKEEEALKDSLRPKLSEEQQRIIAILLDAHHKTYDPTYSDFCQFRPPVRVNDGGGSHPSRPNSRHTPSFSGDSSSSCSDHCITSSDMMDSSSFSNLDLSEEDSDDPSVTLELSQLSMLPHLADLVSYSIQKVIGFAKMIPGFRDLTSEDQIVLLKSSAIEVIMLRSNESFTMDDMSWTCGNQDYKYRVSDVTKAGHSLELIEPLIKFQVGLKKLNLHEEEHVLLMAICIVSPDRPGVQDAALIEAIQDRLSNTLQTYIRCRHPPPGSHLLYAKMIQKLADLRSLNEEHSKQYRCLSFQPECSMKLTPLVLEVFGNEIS
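Fluorescence polarization assay measuring small-molecule disruption of VDR binding to the coregulator peptide SRC2-3. Compounds were pin-transferred (23 nl) into the reagent mix and incubated 2 h at room temperature before reading.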
PLK1 PBD inh: blocks phosphopeptide binding to human PLK1 polo-box domain; Plk1 PBD binding of FITC phosphopeptide, fluorescence polarization; Potency, µM, inactives show max response, negative = inhibition, most hits filed as inhibitors; actives 2.8% (n = 360,000); AID 720504; further: series mostly up to about 57 µM; nearly all actives have a fitted effect of over 65% in size
TDP1 block: inhibitors of human tyrosyl-DNA phosphodiesterase TDP1. recombinant TDP1, AlphaScreen DNA substrate cleavage. Q9NUW8. actives 0.28% (n = 350,000). AID 485290. Potency, µM (highest dose often 130 µM), without a hit: at the highest dose activity change, negative = inhibition, hits mostly inhibitors; further: nearly all actives have a fitted effect of over 40% in size
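Compounds were preincubated with Tdp1 (1 nM final) for 15 min at room temperature before substrate (15 nM final) started a 5 min reaction; beads (10 ug/ml final) were then added for 10 min before AlphaScreen detection.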
Active calls of the source: *; ! = not confirmed by another sample; [ ] = another dose, or the depositor's remark. The call rests on the fitted dose curve; in most records, active means well fitted curve in the direction sought with a large enough effect; inconclusive means small, poorly fitted or top-dose-only effect, or another doubt; inactive means no such curve, though single readings can be large; an effect the other way counts as inactive or inconclusive. On the % scale 0 is the no-effect control and ±100 the full control effect; potency means the concentration at half of the fitted maximal effect.

Results for COc1cc(NC(=O)c2nnn(CC(=O)Nc3cc(C)ccc3C)c2N)cc(OC)c1 ?
GCN5L2 inh: -2%; DT40 TDP1 no CPT: -4%; DT40 TDP1 CPT: 0%; VDR inhibitor: 11%; TDP1 block: 4%

How did CCOC(=O)C1CCCCN1Cc1nc(N2CCN(C(C)=O)CC2)c2ccccc2n1 (centres undefined) do in these assays?
DT40 TDP1 no CPT: -28%; DT40 TDP1 CPT: -6%[9.04 µM]

What do the screens show for `Cc1oc(S(=O)(=O)N2CCCCC2)cc1NC(=O)Nc1ccc(Cl)cc1`?
GCN5L2 inh: -6%; DT40 TDP1 no CPT: 16µM*; DT40 TDP1 CPT: 16µM*; VDR inhibitor: 7%; PLK1 PBD inh: 1%; TDP1 block: 9%

How did CN(c1cccc(Cl)c1)S(=O)(=O)c1cccc(C(=O)Nc2nc3ccccc3[nH]2)c1 do in these assays?
GCN5L2 inh: -6%; DT40 TDP1 no CPT: 23µM*; DT40 TDP1 CPT: 21µM*; VDR inhibitor: -12%; PLK1 PBD inh: 4%; TDP1 block: 8%

Results for CCOC(=O)C1(Cc2ccccc2C)CCCN(C(=O)c2sccc2C)C1 (centres undefined) ?
GCN5L2 inh: -7%; DT40 TDP1 no CPT: inconclusive; DT40 TDP1 CPT: 18µM*; VDR inhibitor: -3%; PLK1 PBD inh: -1%; TDP1 block: 0%

What do the screens show for `c1ccc2c(C(c3nnnn3-c3ccc4c(c3)OCCO4)N3CCCC3)ccnc2c1` (centres undefined)?
DT40 TDP1 no CPT: inconclusive; DT40 TDP1 CPT: -2%; PLK1 PBD inh: -2%

Results for CCc1nnc(NC(=O)c2sc3nc4c(cc3c2N)CCCCC4)s1 ?
GCN5L2 inh: -6%; DT40 TDP1 no CPT: inconclusive; DT40 TDP1 CPT: inconclusive; VDR inhibitor: 5%; PLK1 PBD inh: -13%; TDP1 block: 0%

How did CCc1nc(Nc2cccc(OC)c2)c2oc3ccccc3c2n1 do in these assays?
GCN5L2 inh: -2%; DT40 TDP1 no CPT: inconclusive; DT40 TDP1 CPT: inconclusive; VDR inhibitor: 6%; PLK1 PBD inh: 2%

What do the screens show for `Cc1ccc2c(c1)N(CC(=O)N1CCCC1)C(=O)c1cccnc1O2`?
GCN5L2 inh: -7%; DT40 TDP1 no CPT: 21%; DT40 TDP1 CPT: 3%; VDR inhibitor: -1%; PLK1 PBD inh: -10%; TDP1 block: 7%

How did COc1ccccc1NC(=O)c1sc(-c2ccc(Cl)cc2)cc1N do in these assays?
GCN5L2 inh: -10%; DT40 TDP1 no CPT: 18µM*; DT40 TDP1 CPT: inconclusive; VDR inhibitor: 2%; TDP1 block: -5%

How did CCN(CC)c1nn2c(=O)c(C(=O)NCCc3ccccc3C)cnc2s1 do in these assays?
GCN5L2 inh: -4%; DT40 TDP1 no CPT: inconclusive; DT40 TDP1 CPT: 16µM*; VDR inhibitor: 16%; TDP1 block: 6%

How did O=C(Nc1ccc(Cc2ccncc2)cc1)c1ccc(Cl)c([N+](=O)[O-])c1 do in these assays?
GCN5L2 inh: -20%; DT40 TDP1 no CPT: 18µM*; DT40 TDP1 CPT: 16µM*; VDR inhibitor: -8%; PLK1 PBD inh: -1%; TDP1 block: -1%

Results for COc1ccc(CCNc2nc3c(-c4cccc(C(F)(F)F)c4)nnn3c3ccccc23)cc1OC ?
GCN5L2 inh: -6%; DT40 TDP1 no CPT: 16µM*; DT40 TDP1 CPT: inconclusive; VDR inhibitor: -20%; TDP1 block: -1%

Results for Cn1nnnc1SCCNCc1ccccc1OCc1ccc(F)cc1 ?
GCN5L2 inh: -5%; DT40 TDP1 no CPT: -11%; DT40 TDP1 CPT: -7%; VDR inhibitor: 8%; PLK1 PBD inh: -5%; TDP1 block: -5%

Results for CC1(C(=O)NCc2cccs2)Cc2c(-c3ccccc3)ccnc2O1 (centres undefined) ?
DT40 TDP1 no CPT: 6.5µM*; DT40 TDP1 CPT: 5.8µM*; PLK1 PBD inh: -8%

What do the screens show for `COc1ccc(CN(CCN)C2CC(C)N(C)CC2C)cc1` (centres undefined)?
GCN5L2 inh: 1%; DT40 TDP1 no CPT: -3%; DT40 TDP1 CPT: -15%; VDR inhibitor: -28%; PLK1 PBD inh: -10%; TDP1 block: 3%

What do the screens show for `CC(C)[C@@H]1O[C@H](CCc2ccccc2)CC2=C1C(=O)OC(C)(C)O2`?
DT40 TDP1 no CPT: 15µM*; DT40 TDP1 CPT: 15µM*; PLK1 PBD inh: -6%

What do the screens show for `COc1cccc(C2c3[nH]c4ccccc4c3C[C@H]3C(=O)N(c4ccccc4C(=O)N4CCCC4C(=O)O)C(=O)N23)c1` (some centres undefined)?
GCN5L2 inh: -14%; DT40 TDP1 no CPT: -4%; DT40 TDP1 CPT: 3%; VDR inhibitor: -4%; PLK1 PBD inh: inconclusive

What do the screens show for `COc1ccc2oc(=O)cc(CN3CCN(c4ccccc4OC)CC3)c2c1`?
GCN5L2 inh: 2%; DT40 TDP1 no CPT: inconclusive; DT40 TDP1 CPT: inconclusive; VDR inhibitor: 3%; TDP1 block: 9%

Results for COCC(=O)N1CCC2(CCN(Cc3nccs3)CC2)CC1 ?
GCN5L2 inh: -5%; DT40 TDP1 no CPT: -5%; DT40 TDP1 CPT: -3%; VDR inhibitor: 6%

How did CC1(C(=O)NS(=O)(=O)c2ccc(F)cc2F)CCN1C(=O)c1ccccc1CCc1ccccc1 (centres undefined) do in these assays?
DT40 TDP1 no CPT: inconclusive; DT40 TDP1 CPT: inconclusive; PLK1 PBD inh: 4%

Results for Cc1cccc(NC(=O)Cc2coc3ccc4ccccc4c23)n1 ?
GCN5L2 inh: 1%; DT40 TDP1 no CPT: 16µM*; DT40 TDP1 CPT: 10µM*; VDR inhibitor: -1%; PLK1 PBD inh: -4%; TDP1 block: 8%

How did C=C1CC[C@H](O)C/C1=C/C=C1\CCC[C@]2(C)C([C@H](C)CCCC(C)(C)O)CC[C@@H]12 (some centres undefined) do in these assays?
GCN5L2 inh: -12%; DT40 TDP1 no CPT: 0.021µM*!; DT40 TDP1 CPT: 0.046µM*!; VDR inhibitor: 11%; TDP1 block: 4%

Results for O=C(NCC(c1cccs1)N1CCOCC1)c1cc(S(=O)(=O)N2CCOCC2)ccc1Cl (centres undefined) ?
DT40 TDP1 no CPT: -4%; DT40 TDP1 CPT: -22%; VDR inhibitor: -18%; PLK1 PBD inh: -9%

How did COc1ccc(NC(=O)CN(c2cc(C)cc(C)c2)S(=O)(=O)c2c(C)noc2C)cc1Cl do in these assays?
GCN5L2 inh: -7%; DT40 TDP1 no CPT: 23µM*; DT40 TDP1 CPT: inconclusive; VDR inhibitor: -3%; TDP1 block: 2%

What do the screens show for `OCCCNc1ncnc2c1ncn2[C@H]1CN(Cc2ccc3c(c2)OCO3)C[C@@H](CO)O1`?
DT40 TDP1 no CPT: -3%; DT40 TDP1 CPT: inconclusive; PLK1 PBD inh: -9%

Screens as filed in PubChem BioAssay.
